From the supplement of paper PMC6555819

What follows are sequences tested on LXRb homodimer (NR concentration 270 nM) (assay: PBM binding z-score (relative to random genomic background probes); higher = stronger binding; sequences stand for … in GC…GCGATTGACAGCGTAGAATGAAGG).
Procedure, shortened: (§1)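 Binding buffer was PBS pH 7.4 with 2% milk, 0.02% Triton X-100, 1 mM DTT, 0.2 mg/mL BSA and 0.4 mg/ml salmon testes DNA. In it, ligand-free nuclear receptor dimers were incubated 1 h on custom Agilent 4×180K protein-binding microarrays carrying double-stranded probes. Antibodies against each partner (one per run) detected binding, and z-scores were calculated against random background probes after regression normalization of scanned fluorescence.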

In order of rising PBM binding z-score:
1. CCTCGGAGGACCGAAGGTCAGAGCTGTCCGCTTT  -1.03
2. TGAATGAGGCTATAAGATCAGGGAACGTTGCAAA  -0.998
3. ACAGACGGGTGAGTGAAGGTAACTCAGCTGGACG  -0.833
4. GCGGCTAGGTCAACTGATGGTCAGCTAAAGCTCG  -0.808
5. GCTAGCAGGCCATTTCGGTCACTCAATGACGGGC  -0.792
6. ACAGACAGGTGAGTGAAGCTAACTCAGCTGGACG  -0.79
7. TTTAGCAGGCCAGAGGGTCACTCAAGAGGTACGG  -0.78
8. GCAGACAGGTGAAACGCCGGTAACTCAGGGTGGC  -0.77
9. CCTAGCAGCCCAGGGTCACTCAAGCATTTCGCTT  -0.762
10. ACTCGGAGGACAAAGGTTAGAGCTACGCCAGTGA  -0.716
11. GGAACGAGGGCATTCGTGTTGATAGCATGGCGAT  -0.674
12. GGAACGAGGGCAAGTTGAGAGCAGAGTTTGATGG  -0.627
13. CTCGAAAGCTCGGTTGAGGTGAGTATACGGATAA  -0.608
14. CGAACTAGGTAATCCAGGACAGTGAATACATTGA  -0.454
15. TCTTGTAGATCAACAAGAGGTTAAGAAAGATCGA  -0.334
16. TCTAGTTGGTCACGGAGGTCTCACACGACGGGTA  -0.332
17. CCAGACAGGTGAAAGGTAACACAGTCTGGTACGC  -0.313
18. CGAACTAGGTCAAGGACAATGAATCTCCGCACGC  -0.174
19. CCTTACGGGTAAAGGTTATAGCACGGGTGGTACG  -0.173
20. CGTCCAATGTCAGCAGGTCAGTGAAAGCGACGTG  -0.161
21. CCTAGTTGGTCAAGGGCACACACGCTATAGGTAC  -0.148
22. GCATATAGGTAATACAATGTGAAAGTCCGATTGT  -0.0471
23. TAGCCTAGGTCATGGGCCAATATACCACGCGAAC  0.00748
24. TCTGCTAGGTCAAAGATGGTCAGCTAATCTGCTA  0.0441
25. ACTAGCAGGACAAGGGTCACTCAAGATTAGTCCG  0.105
26. CCTCCAAGGTCAGCAGGTCAGTGAAAGCGACGTG  0.111
27. ACTATTAGTAGAGACGAGGGCAACCGATAGGTTG  0.12
28. CCTTCCGGGTCACTCCAGGTTATAGCATCGGAGT  0.22
29. CCTACTGGGCCATCCAGAGGTCATTGATCATATG  0.613
30. ATCTCTAGGTAAGACTCAGTTCACTGAAGAACGC  0.669
31. CGTCCAAGGTCAATGCTATGTCAGTGAAAGCATT  0.692
32. ATCTCTAGGTAACTAGTTCAGTGAAAGAGAGGAC  0.75
33. ACTCCGAGGACAAAGGTCAGAGCTACGCCAGTGA  0.764
34. CGTCCAAGGTCATAGGAGGTCAGAGAAGACAGAT  0.877
35. ATCTCTAGGTAACAAAGTTCAGTGAATGCCGAAC  0.958
36. CGTCCAAGGTCATAGGAGGTCAGTGAAGACAGAT  1.01
37. CAAACTAGGTCAAACGTCAAAGTCGAGCCAACCA  1.12
38. ATATGTAGGTTCGCTGGGGTCATTCAGACTAGGC  1.4
39. CAAACTAGGTCATGAGGTCAAAGTCCGCTTCCCG  1.82
40. CCAACTAGGTCACGAAAGGTCAAAGTCGAATGAC  2.78

These sequences were tested on PPARa:RXRa (NR concentration 270 nM, RXRa partner concentration 90 nM) in the same assay as above.
Procedure, shortened: as §1

In order of rising PBM binding z-score:
1. GCTAGCAGGCCATTTCGGTCACTCAATGACGGGC  -0.343
2. ACAGACAGGTGAGTGAAGCTAACTCAGCTGGACG  -0.342
3. CTCGAAAGCTCGGTTGAGGTGAGTATACGGATAA  -0.294
4. TGAATGAGGCTATAAGATCAGGGAACGTTGCAAA  -0.176
5. ACAGACGGGTGAGTGAAGGTAACTCAGCTGGACG  0.0344
6. ACTATTAGTAGAGACGAGGGCAACCGATAGGTTG  0.455
7. GCAGACAGGTGAAACGCCGGTAACTCAGGGTGGC  0.601
8. CCTAGTTGGTCAAGGGCACACACGCTATAGGTAC  0.682
9. GCATATAGGTAATACAATGTGAAAGTCCGATTGT  0.701
10. ATCTCTAGGTAAGACTCAGTTCACTGAAGAACGC  0.739
11. ATCTCTAGGTAACTAGTTCAGTGAAAGAGAGGAC  0.794
12. TCTAGTTGGTCACGGAGGTCTCACACGACGGGTA  1.16
13. CGTCCAATGTCAGCAGGTCAGTGAAAGCGACGTG  1.22
14. CGAACTAGGTAATCCAGGACAGTGAATACATTGA  1.23
15. GGAACGAGGGCATTCGTGTTGATAGCATGGCGAT  1.39
16. CCTCGGAGGACCGAAGGTCAGAGCTGTCCGCTTT  1.61
17. GGAACGAGGGCAAGTTGAGAGCAGAGTTTGATGG  1.72
18. TCTTGTAGATCAACAAGAGGTTAAGAAAGATCGA  1.96
19. ATCTCTAGGTAACAAAGTTCAGTGAATGCCGAAC  2.12
20. TTTAGCAGGCCAGAGGGTCACTCAAGAGGTACGG  2.32
21. ACTCGGAGGACAAAGGTTAGAGCTACGCCAGTGA  2.93
22. CCTAGCAGCCCAGGGTCACTCAAGCATTTCGCTT  2.99
23. CCTTACGGGTAAAGGTTATAGCACGGGTGGTACG  3.02
24. CCAGACAGGTGAAAGGTAACACAGTCTGGTACGC  3.54
25. GCGGCTAGGTCAACTGATGGTCAGCTAAAGCTCG  3.56
26. TCTGCTAGGTCAAAGATGGTCAGCTAATCTGCTA  3.73
27. CCTACTGGGCCATCCAGAGGTCATTGATCATATG  4.07
28. ACTAGCAGGACAAGGGTCACTCAAGATTAGTCCG  4.3
29. TAGCCTAGGTCATGGGCCAATATACCACGCGAAC  4.3
30. CCTTCCGGGTCACTCCAGGTTATAGCATCGGAGT  4.38
31. CCTCCAAGGTCAGCAGGTCAGTGAAAGCGACGTG  4.67
32. ATATGTAGGTTCGCTGGGGTCATTCAGACTAGGC  4.69
33. CGAACTAGGTCAAGGACAATGAATCTCCGCACGC  4.72
34. ACTCCGAGGACAAAGGTCAGAGCTACGCCAGTGA  4.91
35. CGTCCAAGGTCAATGCTATGTCAGTGAAAGCATT  4.99
36. CGTCCAAGGTCATAGGAGGTCAGTGAAGACAGAT  5.84
37. CAAACTAGGTCAAACGTCAAAGTCGAGCCAACCA  6.14
38. CGTCCAAGGTCATAGGAGGTCAGAGAAGACAGAT  6.27
39. CAAACTAGGTCATGAGGTCAAAGTCCGCTTCCCG  6.48
40. CCAACTAGGTCACGAAAGGTCAAAGTCGAATGAC  6.63
